Screens from PubChem.
EWS-Fli block = blocks EWS/Fli oncoprotein-driven transcription | A673 NR0B1-luciferase reporter, viability-normalised | inhibition, % at 12.6 µM | actives 0.67% (n = 350,000) | AID 651661;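 active = mean inhibition of at least 50% after viability correction, with every replicate also passing that limit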;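 note: firefly luciferase signal divided by Alamar Blue viability fluorescence both relative to DMSO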
LGR2 inh = Drosophila LGR2 receptor signaling inhibition; HEK293 LGR2, CRE-luciferase, bursicon-stimulated, 4 h; inhibition, % at 9.99 µM; actives 0.35% (n = 380,000);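 active = drop in luminescence signal, shown as inhibition above about 50% in the replicate tests, limit read from the data, passing the limit was not always enough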;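 note: agonist challenge used bursicon conditioned medium at about half maximal strength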
PAX8 inh HTS = lowers PAX8-driven luciferase in RMG-I cells; RMG-I TPO-luciferase reporter, SteadyGlo, 24 h; inhibition, % at 12.6 µM; actives 1.2% (n = 360,000); AID 652154;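 active = mean replicate inhibition at least 60% with every replicate also reaching 60%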;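 note: luciferase light reporting Pax8 driven TPO promoter activity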
TWEAK Fn14 block = inhibitors of TWEAK-Fn14 interaction signaling; TWEAK-stimulated Fn14 reporter cells, luciferase luminescence, 8 h; AID 1159606; actives 2% (n = 360,000); inhibition, % at 10 µM; in the data active = inhibition above about 50%
TROY signal inh = inhibitors of TROY-dependent NF-kB signaling; Q293 LMP1-TROYcd NF-kB luciferase reporter, 4 h; inhibition, % at 10 µM; actives 0.98% (n = 360,000);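 active = compounds whose plate-normalised and pattern-corrected inhibition of the luciferase reporter signal at the single screening dose is 50% or more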
Numbers stand for hits; – = inactive; · = no result shown. Rows were chosen to be rich in hits. Some 2.8% of all compounds tested hit in one or more screens of this group.

SMILES | EWS-Fli block | LGR2 inh | PAX8 inh HTS | TWEAK Fn14 block | TROY signal inh
O=C(Nc1cccc(F)c1)c1ccc(-c2cccnc2)c2ccoc12 | · | · | · | 76.5 | –
COc1cc(-c2c(CCO)sc3ccccc23)cc(OC)c1OC | 56 | – | – | – | –
C[C@@H]1CN([C@@H](C)CO)C(=O)Cc2cc(NC(=O)Nc3ccc(F)cc3)ccc2O[C@H]1CN(C)CC1CCCCC1 | – | – | 82.1 | · | ·
CCCNC(=O)C[C@@H]1CC[C@@H]2[C@H](COc3ccc(NC(=O)c4cccs4)cc3C(=O)N2C)O1 | – | – | – | · | ·
O=C(CSCC(=O)N1CCCCC1)Nc1nc(-c2ccccc2)c(-c2ccccc2)s1 | – | – | – | 52 | –
Cc1cc(C(F)(F)Cl)n2ncc(-c3ccccn3)c2n1 | – | – | – | – | –
CCCCN(C)CCNC(=S)Nc1ccc2nc(N3CCN(CC)CC3)cc(C)c2c1 | – | – | – | – | –
COc1cccc(NC(=O)N2CCc3nc(Nc4cc(Cl)cc(Cl)c4)ncc3C2)c1 | – | · | – | – | –
COc1ccc(CN(C)C[C@@H]2OCCCC[C@@H](C)Oc3ccc(NC(=O)CCCN(C)C)cc3C(=O)N([C@@H](C)CO)C[C@@H]2C)cc1 | – | – | – | · | ·
Cc1cc(O)c(-c2n[nH]c3c2C(c2cccc(O)c2)N(Cc2cccnc2)C3=O)cc1Cl (stereo unspecified) | · | · | – | – | 63.0
COc1ccc(-c2coc3c(C(=O)NCc4ccc(F)c(F)c4)cccc23)c(C)c1 | – | – | – | – | –
O=C(COc1ccc(Cl)cc1Cl)Nc1ccc(Cl)cn1 | – | – | · | 54.3 | –
O=C(/C=C\Nc1ccc2c(c1)OCO2)c1ccc(Cl)s1 | – | – | – | 53 | –
CCO[C@@H]1OC(C(=O)N2CCCC2)=C[C@H](c2ccccc2)[C@H]1CCCO | – | · | – | · | ·
CCc1ccc(NC(=S)/N=C(\N)Nc2nc(C)c3cc(CC)ccc3n2)cc1 | – | – | – | 57 | –
CCCCCCCCN1C(=O)[C@@H](CC(=O)N2CCN(C(=O)c3ccco3)CC2)C[C@@]2(C(=O)OC)C1=C[C@H](C(C)(C)C)O[C@@H]2C | – | – | 84 | · | ·
COc1cccc(-c2ccc([C@H]3[C@@H](CO)N4C(=O)CN(C(=O)C5CCCC5)C[C@@H]34)cc2)c1 | – | – | – | · | ·
N=c1c2c(n(Cc3ccc(F)cc3)c3c1CCC3)CCCC2 | – | – | 69 | – | –
C=CCn1c(SCC(=O)N2CCCCCC2)nc2ccccc2c1=O | – | – | – | 73 | –
CCc1ccccc1N(CC(=O)NC1CCCCC1)C(=O)CCCC(=O)Nc1ccccn1 | – | – | – | 79.7 | –
C[C@H]1CN([C@@H](C)CO)C(=O)c2cccc(NS(=O)(=O)c3ccc(Cl)cc3)c2O[C@@H]1CN(C)Cc1ccc(Cl)c(Cl)c1 | – | – | – | · | ·
COc1ccccc1S(=O)(=O)N1CC[C@H]2[C@H](CO)Nc3ccc(-c4ccc(F)cc4)cc3[C@H]21 | – | – | 72 | · | ·
COc1ccc(C2CC(c3cccs3)=NN2C(=O)c2ccccc2)cc1OC (stereo unspecified) | – | – | – | – | –
NC1=C(Br)C(=O)c2ncccc2C1=O | – | 101.0 | 130.8 | 102.8 | 68.2
COc1ccc(S(=O)(=O)Nc2ccc3c(c2)CC(=O)N([C@@H](C)CO)C[C@@H](C)[C@@H](CN(C)Cc2ccc(-c4ccccc4)cc2)O3)cc1 | – | – | 85.4 | · | ·
SMILES | EWS-Fli block | LGR2 inh | PAX8 inh HTS | TWEAK Fn14 block | TROY signal inh
CCCn1c2ccccc2c2nnc(SCC(=O)OC)nc21 | · | · | · | – | –
Cc1cccc(N2CCN(C(=S)Nc3ccc4nc(N5CCN(C)CC5)cc(C)c4c3)CC2)c1C | 56 | – | – | – | –
NS(=O)(=O)c1cccc(NC(=O)c2ccccc2NS(=O)(=O)c2ccc(F)cc2)c1 | – | – | – | – | –
CCOc1ccc(NC(=O)c2cnccn2)cc1 | · | · | · | – | –
O=C(Nc1nnc([C@H]2C[C@H](O)[C@@H](CO)O2)s1)c1cccc(C(F)(F)F)c1 | – | · | – | – | –
CCOc1ccc(NC(=O)c2ccccn2)cc1 | 78 | 95 | 65 | 95 | 72
C[C@H](CO)N1C[C@H](C)[C@@H](CN(C)C)OCCCC[C@H](C)Oc2ccc(NC(=O)Cc3ccccc3)cc2C1=O | – | – | – | · | ·
COC(=O)[C@]12C[C@H](CC(=O)NCc3ccc(OC)c(OC)c3)C(=O)N(Cc3ccc4c(c3)OCO4)C1=C[C@H](C(C)(C)C)O[C@@H]2C | – | – | 79 | · | ·
C[C@@H]1CN([C@@H](C)CO)S(=O)(=O)c2ccc(C#Cc3ccccc3)cc2O[C@H]1CN(C)C(=O)C1CC1 | – | – | · | · | ·
Cc1ccc(NC(=O)Nc2ccc3c(c2)nc(C)n3C)cc1 | – | – | – | – | –
COc1cc2c(c(OC)c1OC)-c1ccc(SC)c(=O)cc1C(NC(=O)C(F)(F)F)CC2 (stereo unspecified) | – | – | 87.0 | – | –
C[C@@H]1CN([C@@H](C)CO)C(=O)c2cc(NC(=O)Nc3ccc(F)cc3)ccc2O[C@@H]1CN(C)C(=O)Nc1ccc(C(F)(F)F)cc1 | – | – | · | · | ·
COc1cc(OC)c(NC2=CC(=O)C(=O)c3ccccc32)cc1Cl | – | – | 93 | – | –
CN(Cc1ccc(OC(F)F)cc1)C(=O)c1cccc(S(=O)(=O)N2CCN(c3ccccc3)CC2)c1 | – | – | – | 73 | –
Cc1ccccc1CN1C(=O)c2ccccc2S1(=O)=O | – | – | – | – | –
CO[C@@H]1CN(C)C(=O)c2ccc(NC(C)=O)cc2OC[C@@H](C)N(C(=O)c2ccccc2F)C[C@@H]1C | – | – | – | · | ·
Cc1ccc(C)c(N(CC(=O)Nc2cc(Cl)ccc2Oc2ccccc2)S(C)(=O)=O)c1 | · | · | · | – | –
Cc1cccc(S(=O)(=O)N2C[C@@H](O)COC[C@H]3O[C@@H](CC(=O)NCc4ccncn4)CC[C@@H]32)c1 | – | – | – | · | ·
C[C@@H]1CN([C@H](C)CO)C(=O)Cc2cc(NC(=O)Nc3ccc(F)cc3)ccc2O[C@H]1CN(C)CC1CC1 | – | – | – | · | ·
CC(C)(C)OC(=O)NCCCCCNC(=O)c1nc[nH]c1C(=O)NCc1ccc(CNC(=O)OC(C)(C)C)cc1 | – | · | 72 | 96 | 64
Cc1ccc2nc(NC(=O)CSCC(=O)OCC(=O)c3ccc(Br)cc3)sc2c1 | · | · | – | 74 | 64
C[C@@H]1CN([C@H](C)CO)C(=O)c2cc(C3=CCCC3)cnc2O[C@@H]1CN(C)C(=O)c1ccncc1 | – | – | · | · | ·
O=C(CSc1nc2ccc([N+](=O)[O-])cc2[nH]1)NC1CCCCCC1 | · | – | – | 61 | –
CO[C@H]1CN(C)C(=O)c2cc(NC(=O)c3ccccc3)ccc2OC[C@@H](C)N(C(C)=O)C[C@@H]1C | – | · | · | · | ·
Cn1c(C(=O)OCC(=O)NCCc2ccccc2)cc2sccc21 | – | – | · | 53 | –
SMILES | EWS-Fli block | LGR2 inh | PAX8 inh HTS | TWEAK Fn14 block | TROY signal inh
C[C@@H]1CN([C@@H](C)CO)C(=O)c2cc(NC(=O)C3CCCCC3)ccc2O[C@H]1CN(C)Cc1ccncc1 | – | – | – | · | ·
C[C@@H]1CN([C@@H](C)CO)S(=O)(=O)c2ccc(-c3ccc(F)cc3)cc2O[C@H]1CN(C)C(=O)C1CC1 | – | – | · | · | ·
CCN(CC)c1ccc(/C=N/Nc2nc3ccccc3[nH]2)c(O)c1 | · | · | · | 53 | 55
CC(C)C(=O)N1CCN(c2ccc(NC(=O)c3ccc([N+](=O)[O-])o3)cc2)CC1 | – | – | 97 | – | –
CCN(CC)c1ccc2cc(C(C)=O)c(=O)oc2c1 | · | – | – | – | –
Cc1ccc(NC(=O)CSc2nn(-c3ccccc3)c(=S)s2)cc1S(=O)(=O)N(C)C | · | – | – | 78.8 | –
